Bioassay records from PubChem.
This is a sample that favours compounds with a hit; in the whole collection about 6.9% have one here.
SKKanGAS inh – blocks kanamycin growth of S. pyogenes SKKanGAS strain; BacTiter-Glo, 6 h; inhibition, % at 7.5 µM; hit rate 1.3% among 300,000; AID 1662;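 active means mean replicate score, as percent of positive control median, at least 50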;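 further: strain carries kanamycin resistance gene driven by streptokinase promoter and grows in 40 µg/ml kanamycin; loss of luminescence reflects streptokinase promoter inhibition or plain growth inhibition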
Mdm2 MdmX PPI – inhibitors of human Mdm2/MdmX interaction | hit rate 3% among 330,000 | inhibition, % at 8 µM | SaOS-2 split-luciferase Mdm2/MdmX complementation, luminescence | AID 485346;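 active means inhibition of at least 50% at 8 µM in the primary screen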
Target sequence (O15151 whole entry, looked up): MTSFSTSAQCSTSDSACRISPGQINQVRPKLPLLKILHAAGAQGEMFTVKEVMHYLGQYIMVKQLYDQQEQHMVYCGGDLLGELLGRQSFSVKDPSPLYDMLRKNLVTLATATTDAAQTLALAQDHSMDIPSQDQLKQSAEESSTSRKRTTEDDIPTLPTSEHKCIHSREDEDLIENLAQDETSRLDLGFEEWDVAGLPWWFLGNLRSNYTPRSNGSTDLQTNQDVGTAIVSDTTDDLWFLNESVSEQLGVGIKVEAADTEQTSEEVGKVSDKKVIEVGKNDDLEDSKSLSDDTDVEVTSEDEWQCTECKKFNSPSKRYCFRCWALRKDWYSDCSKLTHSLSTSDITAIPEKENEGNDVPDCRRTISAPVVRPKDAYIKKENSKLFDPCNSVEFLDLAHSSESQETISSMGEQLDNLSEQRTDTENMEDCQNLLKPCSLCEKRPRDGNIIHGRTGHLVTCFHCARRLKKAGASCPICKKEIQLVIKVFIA
Target sequence (Q00987 whole entry, looked up): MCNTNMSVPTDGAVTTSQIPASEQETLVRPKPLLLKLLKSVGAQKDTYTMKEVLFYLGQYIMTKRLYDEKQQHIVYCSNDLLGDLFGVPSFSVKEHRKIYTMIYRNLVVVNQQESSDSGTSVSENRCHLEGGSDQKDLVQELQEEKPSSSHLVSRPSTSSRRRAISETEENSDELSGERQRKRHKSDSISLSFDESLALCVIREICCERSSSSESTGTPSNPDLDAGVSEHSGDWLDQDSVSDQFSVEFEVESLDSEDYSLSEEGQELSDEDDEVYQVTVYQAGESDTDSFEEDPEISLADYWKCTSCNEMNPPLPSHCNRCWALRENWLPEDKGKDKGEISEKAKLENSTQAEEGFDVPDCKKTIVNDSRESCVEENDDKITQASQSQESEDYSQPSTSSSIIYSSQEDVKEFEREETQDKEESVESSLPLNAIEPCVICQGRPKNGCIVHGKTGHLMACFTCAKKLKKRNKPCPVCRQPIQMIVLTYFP
MPTP block – permeability transition pore inhibition | isolated mouse mitochondria, Ca2+ swelling absorbance, 30 min | hit rate 1.4% among 360,000 | inhibition, % at 10 µM;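 active means inhibition of 50% or more, scaled per plate between neutral and stimulator controls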
GRIN3A LBD mod – NR3A (human) ligand-binding domain modulation; hit rate 2.5% among 340,000; Tm shift relative to glycine control, % at 25 µM; AID 1259313; NR3A LBD differential scanning fluorimetry, Tm shift; 0% = protein alone, 100% = glycine-bound protein;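 active means melting temperature shift of at least 10% of the positive control shift, at one fixed dose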
Beta cell apopt – beta cell apoptosis inhibition; hit rate 0.8% among 300,000; INS-1E cytokine-induced death, ATP luminescence, 48 h; percent of positive-control rescue, neutral wells zero; AID 435005; protection from apoptosis, % (no concentration beside the values);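 active means Every replicate reaches about 75%, or at least half do and their mean reaches it too, limit read from the data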;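 further: higher means more ATP so stronger rescue from cytokine killing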
CSC inhib – blocks cancer stem cells; inhibition, % at 7.5 µM; hit rate 1.1% among 300,000; cancer stem cell-like cells viability, luminescence; in the data active means inhibition above about 75%; tested in HMLE shEcad cells
Large screens that a line does not name were inactive.

COCc1cc(C)nc(OCC(=O)N/N=C/c2ccc(-c3cc([N+](=O)[O-])ccc3C)o2)c1C#N	none
CN(CC(=O)Nc1c(Cl)cccc1Cl)C(=O)C1=COCCO1	none
Cc1ccc(S(=O)(=O)N(CC(=O)N2CCC(C)CC2)Cc2ccccc2F)cc1	GRIN3A LBD mod 13
CCC(=O)Nc1cccc(NC(=O)c2ccccc2Cl)c1	none (no result: Beta cell apopt)
O=C(COc1ccccc1)Nc1ccccc1NS(=O)(=O)c1cccs1	none
CN(Cc1ccco1)C(=O)Cn1ncc2c([nH]c3ccccc32)c1=O	none
COc1ccccc1Nc1ccc(Nc2ccccc2OC)nn1	GRIN3A LBD mod 12 (no result: CSC inhib)
CC(NS(=O)(=O)OCC(Cl)(Cl)Cl)c1ccc(C(C)(C)C)cc1 (stereo not drawn)	SKKanGAS inh 93, CSC inhib inconclusive (no result: Mdm2 MdmX PPI)
O=C(COc1cccc(Cl)c1)Nc1ccccc1N1CCCCC1	SKKanGAS inh 66
CC(OC(=O)CCOc1ccccc1)C(=O)NC1CC1 (stereo not drawn)	none (no result: CSC inhib)
O=C(Nc1ccccc1C(=O)O)c1ccc(NC(=O)c2ccc(Br)o2)cc1	GRIN3A LBD mod 13
CCCc1nc(SCC(=O)N2CCc3ccccc3C2)c2ccccc2n1	GRIN3A LBD mod 13
CCNC(=S)Nc1ccc(NC(=O)c2ccccc2O)cc1	none
Cc1nn(-c2ccccc2)c2sc(C(=O)O)cc12	none
O=C(Nc1ccnn1C1CCN(C(=O)c2ccc(F)cc2)CC1)C1CCOC1 (stereo not drawn)	SKKanGAS inh 52 (no result: Beta cell apopt)
Cc1ccc2cc(CN(CC3CCCO3)C(=S)NCc3ccco3)c(=O)[nH]c2c1 (stereo not drawn)	none
COc1ccc(-c2csc3ncnc(N4CCN(c5ccccc5)CC4)c23)cc1	none
CCn1cc(CN2CCC(C(=O)Nc3cccc(-c4cccc(F)c4)c3)CC2)cn1	none
CC1C(=O)N2CCCc3cc(NC(=O)C(=O)NCc4cccnc4)cc1c32 (stereo not drawn)	none
CC(C)(C)c1cc(Cl)ccc1OCCOCCN1CCCC1	CSC inhib 93.4
COc1ccc(/C=C2\SC(=S)N(CCCC(=O)N3CCOCC3)C2=O)cc1	none
COc1ccc(/C(C)=N/N=C(\C)c2ccc(OC)cc2OC)c(OC)c1	GRIN3A LBD mod 12
C=CCn1c(O)c(N=Nc2ccccc2)c2ccccc21	none
O=C(Nc1nnc(-c2ccc3c(c2)CCCC3)o1)c1ccccc1Cl	SKKanGAS inh 90 (no result: Beta cell apopt)
O=C(/C=C/c1ccccc1Cl)Nc1cccc(O)c1	GRIN3A LBD mod 29.7
COc1ccc(C(=O)Nc2ccc(NC(=O)c3ccco3)cc2)cc1	GRIN3A LBD mod 16
CN1C(=O)/C(=C/c2ccccc2F)Sc2ccc(C(=O)N3CCCC3)cc21	SKKanGAS inh 71
Fc1ccc(Nc2cccc3nccnc23)cc1	none (no result: CSC inhib)
CC1(c2ccc(OC(F)F)cc2)NC(=O)N(CC(=O)Nc2ccccc2)C1=O (stereo not drawn)	none
Cc1ccc(CNCC(O)(c2ccccc2)c2ccc(Cl)cc2)cc1 (stereo not drawn)	none (no result: Mdm2 MdmX PPI, Beta cell apopt, CSC inhib)
Cc1ccc(O)c(C(=O)CC(=O)c2ccc(C(C)(C)C)cc2)c1	SKKanGAS inh 95
O=C(NCc1ccccc1)C1C(c2ccc3c(c2)OCO3)=Nc2ccccc2N1C(=O)c1ccco1 (stereo not drawn)	none (no result: SKKanGAS inh, Mdm2 MdmX PPI, GRIN3A LBD mod, Beta cell apopt, CSC inhib)
O=C(Nc1ccccc1OC(F)F)c1ccccc1	none
O=C(NC(=S)Nc1ccccc1N1CCCC1)c1ccccc1Br	SKKanGAS inh 81 (no result: GRIN3A LBD mod)
COc1ccc(S(=O)(=O)N2CCC(C(=O)N3CCc4ccccc4C3)CC2)cc1	none
Cc1ccc(N(CC(=O)NC(C)(C)C)C(=O)CCC(=O)Nc2ccccn2)cc1	none (no result: SKKanGAS inh, Mdm2 MdmX PPI, GRIN3A LBD mod, Beta cell apopt, CSC inhib)
CCCCN(C(=O)c1ccc(C)o1)c1c(N)n(CC(C)C)c(=O)[nH]c1=O	none (no result: SKKanGAS inh)
Cc1cc(C)c(C#N)c(SCCS(=O)(=O)Cc2ccc(Cl)cc2)n1	GRIN3A LBD mod 18
CC(C)C(N)c1csc(Nc2ccc(C(=O)NCCCO)cn2)n1 (stereo not drawn)	none (no result: SKKanGAS inh, Mdm2 MdmX PPI, GRIN3A LBD mod, Beta cell apopt, CSC inhib)
N#Cc1c(Nc2cccc(F)c2)sc2c(O)cc(=O)[nH]c12	SKKanGAS inh 112.5
Cc1ccc(C)c(/C=N/NC(=S)NCCc2ccccc2)c1	SKKanGAS inh 54
N#Cc1cc(O)c(-n2nnc3ccccc32)cc1C#N	none (no result: Beta cell apopt)
COc1cccc(NC(=O)Cn2nnc(C(=O)Nc3ccccc3)c2N)c1	none
CN1C(=O)C(C)(C)c2cc(S(=O)(=O)NCC3CCC(C(=O)NCc4ccccc4)CC3)ccc21 (stereo not drawn)	none
CNC(=O)CC1C(=O)N(Cc2ccccc2)C(=S)N1NC(=O)c1cccc(F)c1 (stereo not drawn)	GRIN3A LBD mod 14
CCc1cccc(NC(=O)CCc2c(C)nn(-c3ccc(N4CCOCC4)nn3)c2C)c1	none
CCOc1ccc(NC(=O)COC(=O)CCCc2c[nH]c3ccccc23)cc1	GRIN3A LBD mod 28
S=C(Nc1cccnc1)NC1CCCCCCC1	none
CCCCn1c(NC(=O)C2CCCCC2)nc2ccccc21	SKKanGAS inh 97
O=C(/C(=N/N=C/c1ccc(O)c(O)c1O)c1ccccc1)c1ccccc1	GRIN3A LBD mod 18
O=C(NCc1ccccc1)c1ccc(NC(=O)c2ccco2)cc1	GRIN3A LBD mod 19
O=[N+]([O-])c1cccc(S(=O)(=O)Nc2ccc(-c3ccc(N4CCCC4)nn3)cc2)c1	GRIN3A LBD mod 31
CCOc1ccccc1N1CCN(C(=O)c2ccc(NS(=O)(=O)c3ccc4[nH]c(=O)[nH]c4c3)cc2)CC1	none
CCCN(CC(=O)Nc1ccccc1C)C(=O)C1CC(=O)N(c2cccc(C)c2C)C1 (stereo not drawn)	none
COc1cccc(CNCC(O)(c2ccc(Cl)cc2)c2ccc(Cl)cc2)c1	SKKanGAS inh 84
N=C1SCC(=O)N1c1ncc(Cc2cccc(Cl)c2)s1	SKKanGAS inh 84 (no result: Mdm2 MdmX PPI, Beta cell apopt, CSC inhib)
COc1ccc(CN(C)CC(=O)Nc2cc3oc4ccccc4c3cc2OC)c(OC)c1	CSC inhib 84
CCN1C(=O)/C(=C\c2ccc(-c3cccc(C(=O)OC)c3)o2)SC1=Nc1ccc(C(=O)O)cc1	none (no result: MPTP block, GRIN3A LBD mod)
O=C(N/N=C/c1cccc(Oc2ccccc2)c1)c1ccc(O)cc1O	GRIN3A LBD mod 31
C=CCNC(=O)C1(c2ccccc2)CC1(Cl)Cl (stereo not drawn)	none
